Results reported in PubChem BioAssay.
Entries with a potency or affinity are not part of this list. Inconclusive results are not listed. The source made the active and inactive calls. Unless noted, how the calls were made is not given here.

Tests used:
[1] = RMG-1 ovarian cancer cell viability loss – cherry-pick, dose response (AID 687029;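 active means signal drop whose fitted half-maximal concentration is at most twice the top valid dose, in every test run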;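 further: cells exposed to compound for 96 hours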)
[2] = IOSE-T80 viability loss, PAX8-independent line – cell-based, cherry-pick, selectivity assay for PAX8 inhibitor project, dose response (AID 687032;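 active means fitted half-maximal concentration for viability loss no higher than twice the top valid dose, in every repeat run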;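 further: cells exposed to compound for 96 h before reading; 0% = neutral control wells and -100% = 2 µM mitoxantrone kill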)
[3] = CMV-driven luciferase expression suppression in HEK293 – cell-based, luminescence, dry powder, counter-screen for Pax8 inhibitor project, dose response (AID 743020;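 active means signal-lowering compounds whose fitted half-maximal concentration is at or below twice the top tested dose in every run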;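 further: HEK293 cells stably expressing the CMV luciferase reporter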)
[4] = general cell-killing toxicity readout – plate reader, dry powder samples, cytotoxicity control for PAX8 inhibitor project, dose response (AID 743021)
[5] = toxicity toward immortalized ovarian surface epithelium – cell-based, plate reader, dry powder samples, cytotoxicity control for PAX8 inhibitor project, dose response (AID 743045);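 further: 0% = neutral control median and -100% = positive control median; more negative values mean more cell killing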
[6] = A2780 cell killing – plate reader, dry powder samples, cytotoxicity control, dose response (AID 743046);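 further: 0% = neutral control wells and -100% = cytotoxic reference compound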
[7] = OVCAR8 cell viability loss – plate reader, dry powder samples, PAX8 project, dose response (AID 743197)
[8] = IGROV1 cell killing – plate reader, dry powder samples, PAX8 inhibitor project, dose response (AID 743043);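 further: more negative means fewer viable cells or more cytotoxicity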
[9] = OVCAR-3 cell viability loss – plate reader, dry powder samples, PAX8 inhibitor project, dose response (AID 743044); settings: max activity: at 35 µM, active compounds read low unless noted

C[C@@H]1CN([C@@H](C)CO)S(=O)(=O)c2ccc(C#C[C@@H](C)O)cc2O[C@H]1CN(C)Cc1ccc(-c2ccccc2)cc1
inactive: outcome [1] | outcome [2] | outcome [3] | outcome [4] | outcome [5] | outcome [6] | outcome [7]

C[C@@H]1CN([C@@H](C)CO)C(=O)Cc2cc(NS(=O)(=O)c3cccs3)ccc2O[C@H]1CN(C)Cc1ccc(C(F)(F)F)cc1
inactive: outcome [1] | outcome [2] | outcome [3] | outcome [4] | outcome [5] | outcome [6] | outcome [7]

C[C@H](CO)N1C[C@H](C)[C@H](CN(C)Cc2ccc(C(F)(F)F)cc2)OCCCC[C@H](C)Oc2ccc(NC(=O)Nc3ccc4c(c3)OCO4)cc2C1=O
inactive: outcome [1] | outcome [2] | outcome [3] | outcome [4] | outcome [5] | outcome [6] | outcome [7]

O=C(C1CCCC1)N1CC[C@@H]2[C@H](CO)Nc3ccc(C4=CCCCC4)cc3[C@@H]21
inactive: outcome [1] | outcome [2] | outcome [3] | outcome [4] | outcome [5] | outcome [6]

C[C@@H]1CN([C@@H](C)CO)C(=O)Cc2cc(NC(=O)CCC(F)(F)F)ccc2O[C@H]1CN(C)Cc1ccc(Oc2ccccc2)cc1
inactive: outcome [1] | outcome [2] | outcome [3] | outcome [4] | outcome [5] | outcome [6] | outcome [7]

O=C(NC1CCCCC1)N1C[C@@H]2N[C@H](C1)C2c1ccc(-c2ccc(F)cc2)cc1 (some centres not stated)
inactive: outcome [1] | outcome [2] | outcome [3] | outcome [4] | outcome [6]

C[C@H](CO)N1C[C@H](C)[C@@H](CN(C)Cc2ccccc2)Oc2ccc(NC(=O)Nc3ccc(C(F)(F)F)cc3)cc2CC1=O
inactive: outcome [1] | outcome [2] | outcome [3] | outcome [4] | outcome [5] | outcome [6] | outcome [7]

O=C1CN(S(=O)(=O)Cc2ccccc2)C[C@@H]2[C@@H](c3ccc(C#CC4CC4)cc3)[C@@H](CO)N12
inactive: outcome [1] | outcome [2] | outcome [3] | outcome [4] | outcome [5] | activity change, negative = cytotoxicity [6] 19% [at 8 µM]

C[C@@H]1CN([C@H](C)CO)C(=O)c2cc(NC(=O)Nc3ccc(C(F)(F)F)cc3)ccc2O[C@@H](C)CCCCO[C@@H]1CN(C)Cc1ccc2c(c1)OCO2
inactive: outcome [1] | outcome [2] | outcome [3] | outcome [4] | outcome [5] | outcome [6]

C[C@@H]1CN([C@@H](C)CO)C(=O)Cc2cc(NC(=O)Nc3ccc4c(c3)OCO4)ccc2O[C@H]1CN(C)CC1CCCCC1
inactive: outcome [1] | outcome [2] | outcome [3] | outcome [4] | outcome [5] | outcome [6] | outcome [7]

Cc1ccc(S(=O)(=O)Nc2ccc3c(c2)CC(=O)N([C@@H](C)CO)C[C@@H](C)[C@H](CN(C)Cc2ccc(Cl)c(Cl)c2)O3)cc1
inactive: outcome [1] | outcome [2] | outcome [3] | outcome [4] | outcome [5] | outcome [6] | outcome [7]

C[C@H]1CCCCO[C@@H](CN(C)Cc2ccc(C(F)(F)F)cc2)[C@@H](C)CN([C@@H](C)CO)C(=O)c2cc(NC(=O)Nc3ccc4c(c3)OCO4)ccc2O1
inactive: outcome [1] | outcome [2] | outcome [3] | outcome [4] | outcome [5] | outcome [6]

COc1cccc(S(=O)(=O)N2CC[C@@H]3[C@@H](CO)Nc4ccc(-c5ccccc5OC)cc4[C@@H]32)c1
inactive: outcome [1] | outcome [2] | outcome [3] | outcome [4] | outcome [6]

Cc1cccc(S(=O)(=O)N2CCCCN3[C@H](CO)[C@H](c4ccc(C#CC(C)C)cc4)[C@H]3C2)c1
inactive: outcome [1] | outcome [2] | outcome [3] | outcome [4] | outcome [6]

Cc1ccccc1S(=O)(=O)N1C[C@@H]2N[C@H](C1)C2c1ccc(-c2cccc(C#N)c2)cc1 (some centres not stated)
inactive: outcome [1] | outcome [2] | outcome [3] | outcome [4] | outcome [6]

O=C(Nc1ccc(C(F)(F)F)cc1)N1C[C@@H]2N[C@H](C1)C2c1ccc(/C=C/c2ccccc2)cc1 (some centres not stated)
inactive: outcome [1] | outcome [2] | outcome [3] | outcome [4] | outcome [5] | outcome [7]

COc1ccc(S(=O)(=O)Nc2ccc3c(c2)CC(=O)N([C@@H](C)CO)C[C@H](C)[C@@H](CN(C)Cc2ccc(C(F)(F)F)cc2)O3)cc1
inactive: outcome [1] | outcome [2] | outcome [3] | outcome [8] | outcome [5] | outcome [6] | outcome [7]

COc1ccc(NC(=O)Nc2ccc3c(c2)C(=O)N([C@@H](C)CO)C[C@@H](C)[C@H](CN(C)Cc2ccc(C(F)(F)F)cc2)O3)cc1
inactive: outcome [1] | outcome [2] | outcome [3] | outcome [8] | max activity [9] 30.5% [at 30 µM, active compounds read low] | outcome [5] | outcome [6] | outcome [7]

COc1cccc(C#Cc2ccc([C@@H]3[C@@H](C#N)N(C(=O)C4CCCCC4)[C@H]3CO)cc2)c1
inactive: outcome [1] | outcome [2] | outcome [3] | outcome [8] | max activity [9] 22.8% [at 1 µM, active compounds read low] | outcome [5] | outcome [6]

C[C@H](CO)N1C[C@H](C)[C@H](CN(C)Cc2ccccc2)OCCCC[C@H](C)Oc2ccc(NC(=O)Nc3ccc(C(F)(F)F)cc3)cc2C1=O
inactive: outcome [1] | outcome [2] | outcome [3] | outcome [4] | outcome [7]

C[C@H](CO)N1C[C@H](C)[C@@H](CN(C)C(=O)Cc2ccccc2)OCCCC[C@H](C)Oc2ccc(NC(=O)Nc3ccc(C(F)(F)F)cc3)cc2C1=O
inactive: outcome [1] | outcome [2] | outcome [3] | outcome [8] | max activity [9] 1.93% [at 8 µM, active compounds read low] | outcome [5] | outcome [6]

COc1ccccc1C#Cc1ccc2c(c1)O[C@H](CN(C)Cc1ccncc1)[C@@H](C)CN([C@@H](C)CO)S2(=O)=O
inactive: outcome [1] | outcome [2] | outcome [3] | outcome [8] | outcome [5] | outcome [6] | outcome [7]

CCCC#Cc1ccc([C@H]2[C@@H](CO)N(C(=O)C3CCCCC3)[C@H]2C#N)cc1
inactive: outcome [1] | outcome [2] | outcome [3] | outcome [8] | outcome [5] | outcome [6] | outcome [7]
